The sample as a whole holds a higher share of hits than the screen did.
Pf Dd2 inh = blocks in vitro growth of P. falciparum Dd2. actives 4.3% (n = 120,000). AID 1347417. Potency, µM (top dose mostly 28.9 µM), without a hit: top-dose activity, negative = inhibition, usual class: inhibitors. P. falciparum Dd2 growth, SYBR Green, 72 h; active = well fitted inhibition curve with a large enough effect;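 note: plate controls were DMSO vehicle for no effect and reference drug for full effect; nearly all actives have a fitted effect of over 65% in size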
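Infected erythrocytes (Dd2, 0.3% parasitemia, 2.5% hematocrit final) are added to compound in RPMI-1640/Albumax II medium, grown 72 h at 37C in low oxygen, then lysed with saponin/Triton-X containing SYBR Green and read by fluorescence.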
* marks the source's active call; other numbers are inactive results; i = inactive; [ ] = another dose, or the depositor's remark. Potency is the fitted concentration of half-maximal effect.

SMILES | Pf Dd2 inh
CC(=O)NCCc1ncc(C)n1C1CCCC1 | -3%
O[C@H]1[C@H](NCc2ccco2)[C@H]2CO[C@H](O2)[C@@H]1N1CCCCC1 | 30%[44.1 µM]
COCCN1C(=O)c2ccccc2C(C(=O)Nc2ccc(OC)c(Cl)c2)C12CCCC2 (configuration not stated) | -8%
Cc1noc(C)c1[S+](=O)([O-])N1CCC2(CC1)CC(=O)c1ccc(Cl)cc1O2 | -10%
Cc1noc(C)c1Cc1ccc(C(=O)N2[C@H]3CC[C@@H]2c2cnc(-c4ccccc4)nc2C3)o1 | 0.63µM*
O=C(Nc1ccc(F)cc1)c1ccc2c(c1)OCCN(CCC(F)(F)F)C2 | i
CSc1cccc(NC(=O)C2CCN(c3nc4ccccc4[nH]3)CC2)c1 | i
O=C([C@@H]1C[C@H](Oc2ccccc2)CN1C(=O)C1CCCCC1)N1CCCC1 | -24%
O=C1[C@H]2CN(Cc3ccc(F)cc3Cl)C[C@H]2C(=O)N1CCN1CCc2ccccc2C1 | 4µM*
CNC1CCc2nnc(C)n2CC1 (configuration not stated) | 16%
CCn1nc(C)cc1C(=O)NCc1cccnc1Oc1ccccc1C | -14%
O=c1[nH]c(N2CCOCC2)nc2c1CCN(Cc1ccsc1)CC2 | i[5.79 µM]
O=C(C1CCCC1)N1CCC(n2cc(-c3nc(-c4ccccc4)no3)nn2)CC1 | 229%
Cc1cccc(C(=O)N2CCCCCNC(=O)[C@@H]3CCCC[C@@H]32)c1 | 3%
O=C(CCC[C@@H]1[C@H]2CCCN3CCC[C@@H](CN1C(=O)C1(c4ccccc4)CC1)[C@@H]23)NCC1CC1 | 13µM*
CC(C)NC(=O)NC[C@H]1O[C@@H](CC(=O)NCc2cccnc2)[C@H](O)[C@@H]1O | 20%[44.1 µM]
CN(C)c1cc(=O)c2ccnc(-c3ccc(N4CCOCC4)cc3)c2o1 | i
CCCCC(=O)OC1=C(C(=O)c2ccccc2)N(CCC)S(=O)(=O)c2ccccc21 | -24%
CCOc1cc(=O)n2c(c1C(=O)Nc1cccc(C(C)C)c1)CCCC2 | 50%
CCCOc1cc(C)c2c(c1C)C[C@H]([C@H](C)C(=O)NCCOC)CC2 | -9%[44.1 µM]
CCOC(=O)c1ccc(NC(=O)Cn2nc(SC)c(S(=O)(=O)c3ccc(Cl)cc3)c2N)cc1 | 11µM*
COCCN1C(=O)c2ccccc2C(C(=O)Nc2ccc(C(N)=O)cc2)C12CCCCC2 (configuration not stated) | -5%
O=C(O)C1c2ccccc2C(=O)N(Cc2ccccc2)C12CCCC2 (configuration not stated) | 3%
COc1cncc(Nc2cnc3ccc(N(C)Cc4ccc(F)cc4)nn23)c1 | i
CC(C)Oc1ccc2c(NC(=O)c3ccc(=O)n(C)n3)nn(CC(F)(F)F)c2c1 | 6%
SMILES | Pf Dd2 inh
Cc1ccc(-c2cc3c(ccn3C(C)C)c(C(=O)NCc3c(C)cc(C)[nH]c3=O)n2)cn1 | 7.1µM*
COc1cccc(NC(=O)N2C[C@@H](F)C[C@H]2C(=O)N2CCCCC2)c1 | 21%
CCOc1ccccc1NC(=O)CSc1nc2c(c(=O)[nH]1)CCC2 | i
CC(C)c1nnc(C2CN(C(=O)c3ccoc3)CC23CCOCC3)o1 (configuration not stated) | -9%
Cc1[nH]cnc1CN1CCN(C2CCCC2)CC(C(=O)O)C1 (configuration not stated) | -8%
COc1ccc(CCNC(=O)c2ccc(Cn3c(=O)c4ccccc4n(Cc4ccc(C)cc4)c3=O)cc2)cc1OC | 21%
C=CCNC(=O)N[C@H]1CCN(C(=O)CSC)[C@@H]1C(=O)N1CCC[C@@H]1C(N)=O | 9%[44.1 µM]
CC(=O)N1CCCC2(C1)CN(C)c1ccc(C(=O)NCCc3ccccc3)cc12 (configuration not stated) | 13%[44.1 µM]
Cc1cnc(C(=O)N2CCC(c3nc(CCOc4ccc(F)cc4)no3)C2)cn1 (configuration not stated) | i
C#C[C@H]1CN2CC[C@H]1C[C@@H]2CNS(=O)(=O)CCC | i
COC(=O)[C@@H]1Cc2c([nH]c3ccccc23)[C@H]2C[C@H](N3CCCCC3)C[C@@H](c3ccccc3F)N21 | 1.4µM*
COc1ccc(CC(=O)NC2CCN(c3cc(-c4ccc(F)cc4)[nH]n3)C2)cc1 (configuration not stated) | -10%
O=C(NC1CC1)c1ccc2c(c1)OCCN(c1cccc(OC(F)(F)F)c1)C2 | 3.5µM*
COc1ccccc1CNC(=O)c1cc2cn(C3CC3)cc2s1 | i
O=C1N2CCCC2CN1C1CCN(Cc2ccc(C(F)(F)F)cc2)CC1 (configuration not stated) | -20%
O=C(NCC(c1cccnc1)N1CCN(c2ccccc2F)CC1)C(=O)Nc1ccc(F)cc1F (configuration not stated) | 3.2µM*
Cc1c(Cl)cccc1NC(=O)Cn1ccn2nc(-c3ccccc3)c(CO)c2c1=O | 1%
COc1cccc(-c2ccc(CN3CCN(c4cc(Cl)ncn4)C(=O)C3)cc2)c1 | -23%
CN(Cc1cnccn1)C(=O)C1CCCN(C2CCN(C(=O)C3CC3)CC2)C1 (configuration not stated) | 4%

Assay outcomes deposited in PubChem BioAssay by National Center for Advancing Translational Sciences (NCATS).
